PLC-beta3 inh – human PLC-beta3 inhibitors, primary screen, biochemical, fluorescence; Purified PLC-beta3, fluorogenic substrate; 370,000 compounds, 0.18% hits; inhibition, % at 12.2 µM; 1-phosphatidylinositol 4,5-bisphosphate phosphodiesterase beta-3 (Homo sapiens), Q01970; in the data active = inhibition above about 11%
Cardio protect – cardioprotection against H2O2-induced cell death, primary screen, uHTS, H9c2 cells, ATPLite luminescence. 360,000 compounds, 0.63% hits. H9c2 cardiomyocytes, H2O2 injury protection, 2 h. protection from H2O2 cell death, % at 20 µM;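 active = compounds giving at least 50% protection of heart cells from peroxide-induced death in the single-dose screen, raw or plate-pattern-corrected value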
PLCg1 inh – PLC-gamma1 enzyme inhibitors, primary screen, biochemical, fluorescence, purified enzyme; 1-phosphatidylinositol 4,5-bisphosphate phosphodiesterase gamma-1 (Homo sapiens), P19174; fluorogenic substrate; inhibition, % at 12.2 µM; 370,000 compounds, 0.84% hits
FAS TE block – FAS thioesterase domain inhibitors, primary screen, biochemical, fluorescence intensity, uHTS; Fatty acid synthase (Homo sapiens), P49327; recombinant FAS-TE, OMFH fluorogenic substrate, fluorescence endpoint; inhibition, % at 15 µM; 360,000 compounds, 0.67% hits; AID 602261, 2012;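 active = compounds whose normalised, plate-corrected inhibition of enzyme fluorescence in the single-dose primary screen is 50% or more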
PLCgamma1 ctr – PLC-gamma1 enzyme inhibitors, counter-screen for PLC-beta3 inhibitor project, biochemical, fluorescence. 3,300 compounds, 3.1% hits. purified PLC-gamma1, fluorogenic substrate. AID 743258, 2014. inhibition, % at 12.3 µM. shares compounds with PLCg1 inh
PLCbeta3 conf – PLC-beta3 inhibitor confirmation, biochemical, fluorescence, purified enzyme; inhibition, % at 12.3 µM; AID 743261, 2014; 3,300 compounds, 1% hits; shares compounds with PLCg1 inh; fluorogenic substrate fluorescence; in the data active = inhibition above about 11%
Each line names hits and unclear results; the compound was inactive in the other large screens (follow-up assays come after a bar, where shown). The list is not random: actives were taken first. Their share in the collection is about 2.2%. Cut-off read from the data, not from the text of the source, unless noted: active = inhibition above about 9.5%; inactive = the rest.

Cc1ccc(S(=O)(=O)c2c(C)cc(C)nc2Cl)c(C)c1	PLCg1 inh 10.7 | PLCgamma1 ctr inactive | PLCbeta3 conf inactive
COc1ccc(NS(=O)(=O)c2cc(NC(=O)c3cccnc3Cl)ccc2N2CCCC2)cc1	PLCg1 inh 10 | PLCgamma1 ctr inactive | PLCbeta3 conf inactive
COc1ccc(CNC(=O)COC(=O)CCc2nc3ccccc3c(=O)[nH]2)cc1	none
O=C(Cc1ccc(NC(=O)C2CCN(C(=O)C3CCCCC3)CC2)cc1)Nc1ccc(C(=O)N2CCOCC2)cc1	PLCg1 inh 12.9 | PLCgamma1 ctr inactive | PLCbeta3 conf inactive
CCOC(=O)[C@@H]1c2[nH]c3ccccc3c2C[C@@]2(C(=O)OC)C=CCN12	none (no result: Cardio protect, FAS TE block)
Cc1cccc(CC2S/C(=N/N=C/c3ccco3)N(c3ccccc3)C2=O)c1 (stereo unspecified)	PLCg1 inh 11.5 | PLCgamma1 ctr inactive | PLCbeta3 conf inactive
O=C(O)[C@H](Cc1ccccc1)NC(=O)[C@H]1O[C@@H](n2ccc(=O)[nH]c2=O)[C@H](O)[C@@H]1O	none (no result: Cardio protect, FAS TE block)
CC(C)(C)n1nnnc1C(c1ccccc1)N1CCN(C(=O)C2CCCO2)CC1 (stereo unspecified)	PLCg1 inh 9.9 (no result: Cardio protect) | PLCgamma1 ctr inactive | PLCbeta3 conf inactive
CC(=O)N1C[C@@H](c2c[nH]c3ccccc23)C=C[C@H]1C(=O)NS(=O)(=O)c1ccc(C)cc1	PLCg1 inh 53 (no result: Cardio protect, FAS TE block) | PLCgamma1 ctr 48 | PLCbeta3 conf inactive
CC(C)Oc1cccc(C(=O)NC(=S)Nc2ccc(Cl)c(C(=O)O)c2)c1	PLCg1 inh 10 | PLCgamma1 ctr inactive | PLCbeta3 conf inactive
COc1cccc(NC(=O)COc2ccc(C)cc2)c1	none
C=CC[C@@H](CC(=O)N(CCO)Cc1ccccc1)C(=O)NC[C@H](OC(=O)[C@@H](CC=C)Cc1ccc(F)cc1)c1ccccc1	PLCg1 inh 10 | PLCgamma1 ctr inactive | PLCbeta3 conf inactive
CCOC(=O)[C@H]1[C@H]2COc3cc(OC)ccc3[C@@H]2N2C(=O)c3cc(F)ccc3NC(=O)[C@@]12C	none
COc1ccc(Nc2cc(C)nc3nc(C)nn23)cc1Cl	PLCg1 inh 9.6 | PLCgamma1 ctr inactive | PLCbeta3 conf inactive
CC(=O)CC1N(S(=O)(=O)c2ccc(C)cc2)c2ccccc2N1S(=O)(=O)c1ccc(C)cc1	none (no result: Cardio protect, FAS TE block)
COc1ccc(S(=O)(=O)N2CCc3ccccc3C2)cc1OC	PLCg1 inh 13 | PLCgamma1 ctr inactive | PLCbeta3 conf inactive
CC1CCC(C(C)C)C(OCC(O)C[N+]2(C)CCCCC2)C1 (stereo unspecified)	PLCg1 inh 11 | PLCgamma1 ctr inactive | PLCbeta3 conf inactive
CC1=C(C)CC(C(=O)Nc2nccs2)C(C(=O)O)C1 (stereo unspecified)	none
O=C(c1cc2ccccc2oc1=O)N1CCCC1	PLCg1 inh 15 | PLCgamma1 ctr inactive | PLCbeta3 conf inactive
C[C@H]1COc2c3ccc(I)cc3nn21	none (no result: Cardio protect, FAS TE block)
C[C@@H]1[C@@H](O)C[C@@]2(C[C@H](O)c3ccccc3O2)O[C@H]1c1ccccc1	none (no result: Cardio protect, FAS TE block)
COc1cccc(CNC(=O)C2CCN(Cc3cnn(-c4ccccc4)c3-n3cccc3)CC2)c1	PLCg1 inh 9.7 | PLCgamma1 ctr inactive | PLCbeta3 conf inactive
COC(=O)[C@]12C[C@H](CC(=O)NCc3ccc(C)o3)C(=O)N(CCC3=CCCCC3)C1=C[C@H](COCc1ccccc1)O[C@@H]2C	none (no result: Cardio protect, FAS TE block)
CN(C)C(=O)CCc1ccc2c3c([nH]c2c1)[C@]1(CCC2CCCC2)[C@@H](C(=O)N2CCOCC2)C[C@H](CC(=O)NCC24CC5CC(CC(C5)C2)C4)C(=O)N1CC3	none
O=C(NCc1cccs1)c1csc2c1CCCCC2	none
Cc1ccccc1C(=O)N1CCN(c2ccc(NC(=O)c3ccco3)cc2Cl)CC1	none
Cc1cnc(NC(=O)C2(C)CCN2C(=O)C(C)C)s1 (stereo unspecified)	none
c1ccc(C2=NOC(c3nnc(-c4ccccc4)o3)C2)cc1 (stereo unspecified)	none
COC(=O)C(C(=O)OC)[C@H]1C=C[C@@H](C(=O)NS(=O)(=O)c2ccc(C)cc2)N(C(C)=O)C1	PLCg1 inh 81 (no result: Cardio protect, FAS TE block) | PLCgamma1 ctr 76 | PLCbeta3 conf inactive
O=C(NCc1cccs1)c1cc2c(s1)CCCC2	PLCg1 inh 11.4 | PLCgamma1 ctr inactive | PLCbeta3 conf inactive
CC(=O)Nc1ccc(N2C(=O)CSC2c2c(F)cccc2Cl)cc1 (stereo unspecified)	PLC-beta3 inh 14.3 | PLCgamma1 ctr inactive | PLCbeta3 conf inactive
COc1ccc(CCN(C(=O)C(F)(F)F)C(C(=O)NC2CCCCC2)c2ccc(C)s2)cc1 (stereo unspecified)	PLCg1 inh 11 | PLCgamma1 ctr inactive | PLCbeta3 conf inactive
